Screens from PubChem BioAssay.
RAD54 branch = inhibitors of human RAD54 branch migration, primary screen, biochemical, fluorescence, single point. AID 602329, 2012. 0.14% of 360,000 active. inhibition, % at 10.4 µM. DNA repair and recombination protein RAD54-like (Homo sapiens), Q92698. RAD54 Holliday junction branch migration, FAM/BHQ fluorescence;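 active means mean normalized replicate activity at least 40 and at least half of replicates scoring 40 or more; inconclusive means only one of the two criteria met; inactive means mean below 40 and under half of replicates reaching 40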;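 further: inhibitors cause a drop in the FAM fluorescence signal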
AF4-AF9 inh = inhibitors of AF4 peptide binding to AF9, primary screen, biochemical, AlphaScreen, biotin-AF4 peptide, FLAG-AF9, single point; Protein AF-9 (Homo sapiens), P42568; 0.47% of 350,000 active; inhibition, % at 10 µM;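 active means every replicate reaching a set inhibition limit, whatever the replicate mean, cut at about 25% in these data; inconclusive means mean inhibition reaches that limit but some replicates miss it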
Target sequence (P42568 whole entry, looked up): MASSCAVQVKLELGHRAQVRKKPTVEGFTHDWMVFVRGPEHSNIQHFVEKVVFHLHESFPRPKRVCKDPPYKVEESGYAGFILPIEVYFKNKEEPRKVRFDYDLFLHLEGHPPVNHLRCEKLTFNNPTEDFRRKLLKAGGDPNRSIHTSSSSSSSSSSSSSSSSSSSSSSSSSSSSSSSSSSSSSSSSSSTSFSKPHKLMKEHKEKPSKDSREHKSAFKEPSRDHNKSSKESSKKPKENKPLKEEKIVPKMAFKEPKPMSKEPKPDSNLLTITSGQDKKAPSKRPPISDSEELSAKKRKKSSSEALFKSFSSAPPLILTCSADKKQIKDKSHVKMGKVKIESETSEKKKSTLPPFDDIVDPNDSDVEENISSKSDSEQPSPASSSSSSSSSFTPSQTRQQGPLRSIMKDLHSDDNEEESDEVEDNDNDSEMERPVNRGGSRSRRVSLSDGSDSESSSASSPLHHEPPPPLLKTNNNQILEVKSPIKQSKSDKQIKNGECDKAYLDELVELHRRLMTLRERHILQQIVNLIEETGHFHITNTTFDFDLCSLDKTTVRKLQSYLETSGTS
RAD52 anneal inh = RAD52 DNA annealing inhibitors, primary screen, biochemical, FRET, single point, set 2 | inhibition, % at 18.7 µM | 0.46% of 360,000 active | AID 651710, 2012 | recombinant RAD52 DNA annealing, FRET fluorescence | DNA repair protein RAD52 homolog (Homo sapiens), P43351;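 active means every replicate showing at least 50% inhibition; inconclusive means mean inhibition at least 50% but not in every replicate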
N-glyco inh = increase of ERlucT glycosylation luciferase signal, primary screen, N-linked glycosylation inhibitor project, D54 ERlucT cells, luminescence, set 2; D54 ERlucT glycosylation luciferase reporter, 24 h; percent of 100 nM tunicamycin response; reporter increase, % at 12.5 µM; 0.23% of 360,000 active; AID 588692, 2011;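 active means mean luciferase reporter signal, scaled so untreated is 0 and the glycosylation-blocking control 100, at or above a set limit in every replicate; inconclusive means mean reaches the limit but not every replicate does; inactive means mean below the limit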;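 further: luciferase carries N-glycosylation sites so blocking glycosylation raises the light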
Casp6 inh = human caspase-6 inhibitors, primary screen, biochemical, VEID-R110 fluorescence, single point, set 2 | P55212 | 0.53% of 350,000 active | purified caspase-6, Z-VEID-R110 cleavage fluorescence | inhibition, % at 12.5 µM;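 active means mean inhibition across replicates at least about 35%, with every replicate also reaching that limit, limit read from the data; inconclusive means only one of the two criteria met; inactive means neither criterion met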
Large screens that a line does not name were inactive; ! = not confirmed by another sample. Shown are actives, neighbours in structure and some others; about 1.2% of the full set was active somewhere.

CC(=O)C1C(=O)C=C(c2cccs2)CC1c1ccccc1 (centres undefined)	none
CCCCCCCCCCOC(=O)C[N+](C)(C)C/C=C(/C)Cl	none
O=C(COc1ccc2c(c1)OCO2)Nc1ccccc1F	none
O=C(O)c1cccc(-n2cccc2/C=C2\NC(=O)N(Cc3ccc(F)cc3)C2=O)c1	Casp6 inh 71.5 (no result: RAD54 branch)
CC(C)NC(=O)N1CC2(C1)[C@H](c1ccccc1)[C@@H](CO)N2C(=O)C1CCC1	none (no result: RAD54 branch, N-glyco inh)
Cc1cc(C)nc(/N=C(\N)Nc2cccc(OCc3ccccc3)c2)n1	none
Oc1cc(Nc2ccccc2)cc2cccnc12	N-glyco inh 37.6
CCCn1c(N)c(C(=O)CN2CCN(S(=O)(=O)c3cccc(Cl)c3)CC2)c(=O)[nH]c1=O	Casp6 inh 40.9
COC(=O)C[C@H]1C[C@@H]2c3cc(NS(=O)(=O)c4ccc(F)cc4)ccc3O[C@@H]2[C@@H](CO)O1	none (no result: N-glyco inh)
CCN(CC)CCNC(=O)c1ccc(NC(=O)/C=C/c2cc(OC)c(OC)c(OC)c2)cc1	RAD54 branch 62
Cc1nc2ccc(NS(=O)(=O)c3c(F)cc(F)cc3Br)cc2s1	Casp6 inh 39.5
C#CCOCCOCCOCCNc1nc(N2CCN(C(=O)CCCCCCCCCCNC(=O)Cn3cc(CCCCCN)nn3)CC2)nc(N2CCN(C(=O)CCCCCCCCCCNC(=O)[C@@H](CCC(=O)O)n3cc(CCCCCN)nn3)CC2)n1	none (no result: AF4-AF9 inh, RAD52 anneal inh, Casp6 inh)
CCC(OCC(O)CN1CCN(CCN2C(=O)c3cccc4cccc(c34)C2=O)CC1)c1ccccc1 (centres undefined)	none (no result: RAD54 branch, AF4-AF9 inh, RAD52 anneal inh, Casp6 inh)
CCOc1ccc(NC(=O)CN(C)C(=O)c2cc(C)nc3ccccc23)cc1OCC	Casp6 inh 37
COc1ccc(N(C(=O)c2snc(C(N)=O)c2N)C(C(=O)NC2CCCCC2)c2ccc(C)o2)c(OC)c1 (centres undefined)	none
COc1cccc(C2=Nn3c(nnc3-c3ccccc3O)SC2)c1	none (no result: AF4-AF9 inh, RAD52 anneal inh, Casp6 inh)
CN(C)CC/C=C1\c2ccccc2COc2ccccc21	none
CC1=C(SCc2ccccc2)C(=O)c2ccccc2C1=O	Casp6 inh 64.3
COCC#Cc1ccc2c(c1)O[C@H](CN(C)Cc1ccccc1F)[C@@H](C)CN([C@H](C)CO)S2(=O)=O	none (no result: N-glyco inh)
CCN(CC)CCN(Cc1cc2cc3c(cc2[nH]c1=O)OCO3)C(=S)NCCCN(C)C	none
Oc1cc(-c2cccnc2)cc2cccnc12	AF4-AF9 inh 25.5 (no result: Casp6 inh)
CCOC(=O)c1c(C)oc2cc(Cl)c(O)c(CN(C)C)c12	none (no result: RAD54 branch)
Cc1cc(Br)cc2c(C(=O)Nc3c(C)n(C)n(-c4ccccc4)c3=O)cc(-c3cccs3)nc12	N-glyco inh 40.8 (no result: RAD54 branch, AF4-AF9 inh, RAD52 anneal inh, Casp6 inh)
COC(=O)c1ccc(OC(=O)/C=C/c2ccco2)cc1	Casp6 inh 35.8
CC1(C)OC(=O)C(=Cc2ccc(-c3ccc(S(N)(=O)=O)cc3)o2)C(=O)O1	Casp6 inh 53.5
Cc1cc(C)c2nc(N3C(=O)C(O)=C(C(=O)c4ccco4)C3c3ccco3)sc2c1 (centres undefined)	Casp6 inh 68.3
COC(=O)C[C@@H]1CC[C@H]2[C@H](COc3ccc(NC(=O)c4ccc(F)c(F)c4)cc3C(=O)N2C)O1	none (no result: N-glyco inh)
O=C(NCCc1ccc(Cl)cc1)C1CCC(CNc2nc(=S)[nH]c3ccccc23)CC1 (centres undefined)	none
Cc1ccccc1S(=O)(=O)N1[C@@H]2CNC[C@H]1C2c1ccc(/C=C/c2ccccc2)cc1 (some centres undefined)	RAD52 anneal inh 51! (no result: RAD54 branch, N-glyco inh)
COc1ccc(OC)c(Nc2c3ccccc3nc3ccccc23)c1	AF4-AF9 inh 40.4
NC(N)=Nc1nc(-c2ccccc2)c2cc(F)ccc2n1	RAD54 branch 55.9
CCOC(=O)c1c(-c2ccccc2)oc2ccc(OCC)cc12	none (no result: AF4-AF9 inh, RAD52 anneal inh, Casp6 inh)
C[C@H]1CN([C@@H](C)CO)C(=O)c2cccc(NS(=O)(=O)c3cccs3)c2O[C@H]1CN(C)Cc1ccc2c(c1)OCO2	none (no result: N-glyco inh)
CN(C)CCCn1cnc2c(c1=N)C(c1ccccc1)c1ccc3ccccc3c1O2 (centres undefined)	RAD52 anneal inh 76.2
C[C@H](CO)N1C[C@H](C)[C@H](CN(C)Cc2ccc3c(c2)OCO3)Oc2c(NS(=O)(=O)c3ccc(F)cc3)cccc2C1=O	none (no result: N-glyco inh)
COc1ccc2c(c1)[C@H]1[C@H](CO2)[C@H](c2ccccc2)[C@]2(C)C(=O)N[C@H](C)C(=O)N12	none
COCCCNC(=O)c1cc2cc3cc(OC)ccc3nc2o1	none
CCOc1ccc(C(C)=O)cc1COc1cccnc1[N+](=O)[O-]	N-glyco inh 30.3
O=C(/C=C/c1ccco1)Oc1ccc(C(=S)N2CCOCC2)cc1	none (no result: RAD54 branch)
O=C1Cc2ccccc2C(=O)N1c1ccccc1	none
CN(C)CCCNC(=O)C[C@H]1C[C@H](C(=O)N2CCCCC2)[C@@]2(CCc3ccccc3)c3[nH]c4cc(-c5ccco5)ccc4c3CCN2C1=O	AF4-AF9 inh 53, RAD52 anneal inh 75
CN(C)CC(=O)Nc1ccc2c(c1)[C@H]1C[C@@H](CC(=O)NCc3ccccc3F)O[C@@H](CO)[C@H]1O2	none (no result: AF4-AF9 inh, RAD52 anneal inh, N-glyco inh, Casp6 inh)
O=C(NCC(c1ccco1)N1CCc2ccccc21)c1ccccc1 (centres undefined)	Casp6 inh 51.6
CCOc1ccc(Br)cc1C1=NN(C(C)=O)C(c2ccc([N+](=O)[O-])s2)O1 (centres undefined)	N-glyco inh 35.9
O=C(Cc1ccccc1)NN1C(=O)/C(=C/c2ccccc2C(=O)O)SC1=S	Casp6 inh 61.9
Cc1ccc(NC(=O)CN2C(=O)N/C(=C\c3cccn3-c3cccc(C(=O)O)c3)C2=O)cc1	none (no result: AF4-AF9 inh, RAD52 anneal inh, Casp6 inh)
C[C@@H]1CCCCO[C@H](CN(C)Cc2ccc3c(c2)OCO3)[C@H](C)CN([C@@H](C)CO)C(=O)c2cc(NS(=O)(=O)c3ccc(F)cc3)ccc2O1	none (no result: N-glyco inh)
C[C@H](CO)N1C[C@H](C)[C@H](CN(C)Cc2ccc(Oc3ccccc3)cc2)Oc2ccc(N(C)C)cc2C1=O	AF4-AF9 inh 51.6 (no result: N-glyco inh)
Cc1ccc(C2=NOC(=O)/C2=C\c2ccc(C)o2)cc1	Casp6 inh 40.7
CC1(Oc2cnc(Cl)c3ccccc23)CCN(Cc2ccc(OC(F)(F)F)cc2)C1 (centres undefined)	Casp6 inh 45.5
C#CCOCCOCCOCCNc1nc(N2CCN(C(=O)Cn3cc(CCO)nn3)CC2)nc(N2CCN(C(=O)[C@H]([C@@H](C)CC)n3cc(CCCCN)nn3)CC2)n1	none
